Screens (PubChem)
p53ts 39C kill = p53ts cell cytotoxicity, nonpermissive temperature. hit rate 1.5% among 130,000. AID 902. Potency, µM (highest dose often 46.1 µM), for the others: at the highest dose activity change, negative = cell killing, most hits filed as cytotoxic. H1299-p53A138V viability at 39C, ATP luminescence, 24 h; note: potency is the fitted concentration of half-maximal effect; % is set by controls: 0 for no effect and ±100 for the full control effect; nearly all actives have a fitted effect of over 55% in size
IMPase cell inh = membrane-permeable compound that blocks inositol monophosphatase. P97697. CHO-M1 cells, IP1 accumulation, HTRF TR-FRET ratio. inhibition (IP1 accumulation), % at 46.1 µM. 120,000 tested, under 10 active. AID 901; active = well fitted curve in the direction sought with a large enough effect in the signal ratio, not every such curve was filed as active; inconclusive = small, poorly fitted or top-dose-only effect, or a change in a side signal; inactive = no such curve, though single readings can be large or run the other way; the % refers to the signal ratio;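 note: cells stimulated with carbachol in lithium chloride buffer; plate controls were DMSO basal wells for no effect and reference inhibitor wells for full effect; higher means more IMPase inhibition seen as more IP1 and lower FRET ratio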
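In this qHTS, compounds (final up to 46 uM) act on CHO-M1 cells that are then activated through the M1 receptor with carbachol, in pH 7.4 buffer containing 50 mM LiCl, for 30 min. IP1 accumulation is quantified by the IP-One immunoassay.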
FLuc inh = inhibitors of firefly luciferase; P08659; Potency, µM (series often up to 57.1 µM), without a hit: top-dose activity change, negative = inhibition, actives largely listed as inhibitors; purified firefly luciferase, luminescence, 8 min; hit rate 2.2% among 72,000; note: potency is the fitted concentration of half-maximal effect; % is set by controls: 0 for no effect and ±100 for the full control effect; nearly all actives have a fitted effect of over 40% in size
Target sequence (P08659 whole entry, looked up): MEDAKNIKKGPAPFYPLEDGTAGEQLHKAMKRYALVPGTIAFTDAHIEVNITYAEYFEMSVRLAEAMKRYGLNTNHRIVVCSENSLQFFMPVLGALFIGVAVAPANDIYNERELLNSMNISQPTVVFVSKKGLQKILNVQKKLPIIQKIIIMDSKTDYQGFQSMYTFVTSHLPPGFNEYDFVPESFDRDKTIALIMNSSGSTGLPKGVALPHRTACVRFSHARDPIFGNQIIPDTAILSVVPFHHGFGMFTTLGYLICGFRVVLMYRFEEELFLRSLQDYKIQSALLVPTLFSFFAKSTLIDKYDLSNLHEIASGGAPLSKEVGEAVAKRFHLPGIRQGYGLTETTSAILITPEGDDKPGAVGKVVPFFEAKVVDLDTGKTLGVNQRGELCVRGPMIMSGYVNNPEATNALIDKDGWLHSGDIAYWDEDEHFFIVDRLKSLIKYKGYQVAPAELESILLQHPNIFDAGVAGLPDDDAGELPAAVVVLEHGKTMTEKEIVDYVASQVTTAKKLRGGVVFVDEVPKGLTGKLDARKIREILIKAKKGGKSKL
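Titration-based qHTS; buffer 50 mM imidazole pH 7.2, 50 mM KCl, 7 mM MgCl2, 10 uM ATP, 0.01% Tween 20, 0.05% BSA; luciferase/luciferin detector mix added after compound; 8 min, ambient; luminescence.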
Hsp90 Hop PPI = changes Hsp90-Hop TPR2A binding signal, up or down. AID 595. Potency, µM (series often up to 57 µM), for inactives: at the highest dose activity change, negative = inhibition. AlphaScreen TPR2A-His6 binding biotin-Hsp90 C-terminal peptide. hit rate 0.44% among 71,000; active = well fitted curve in either direction with a large enough effect; inconclusive = small, poorly fitted or top-dose-only effect, or another doubt; note: potency is the fitted concentration of half-maximal effect; % is set by controls: 0 for no effect and ±100 for the full control effect
p53ts 32C tox = p53ts cell cytotoxicity, permissive temperature; H1299-p53A138V at 32C, ATP luminescence viability, 24 h; Potency, µM (titrated, usually from 46.1 µM), inactives show top-dose activity change, negative = cytotoxicity, most hits filed as cytotoxic; hit rate 0.93% among 130,000; AID 924;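 note: potency is the fitted concentration of half-maximal effect; 0% = DMSO and -100% = full killing by reference compound; nearly all actives have a fitted effect of over 55% in size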
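Viability by ATPlite luminescence after 24 h compound treatment (up to 46 uM) at the permissive 32C. Cells are H1299 carrying p53 A138V. Scale runs from DMSO basal to 100 uM tamoxifen as full kill; AC50 from Hill fits.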
IkB sig inh = IkB pathway inhibition in ABC-DLBCL cells; ABC-DLBCL IkBa-CBG/CBR dual luciferase ratio, 4 h; response scale: scaled: untreated 0%, proteasome inhibitor 100%; Potency, µM (highest dose often 57.1 µM), for inactives: top-dose IkBa stabilization activation; hit rate 0.04% among 110,000; AID 445; active = well fitted curve in the direction sought with a large enough effect in the signal ratio, not every such curve was filed as active; inconclusive = small, poorly fitted or top-dose-only effect, or a change in a side signal; the % refers to the signal ratio;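 note: potency is the fitted concentration of half-maximal effect; the direction sought is a rising ratio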
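In this assay, an IκBα–CBG68 fusion accumulates when IKK-driven degradation is blocked; native CBR normalizes for cell number. OCI-Ly3 cells were treated 4 h with compound and doxycycline, then green and red light read after Chroma-Glo addition.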
* hit, by the source's call; ? = inconclusive; / = no result given; [ ] = dose if it differs, or a comment. This excerpt belongs to a sample that is enriched for hits. Unless noted, calls come from the whole dose curve; as a rule, active = well fitted curve in the direction sought with a large enough effect; inconclusive = small, poorly fitted or top-dose-only effect, or another doubt; inactive = no such curve, though single readings can be large; an effect the other way counts as inactive or inconclusive.

SMILES	p53ts 39C kill	IMPase cell inh	FLuc inh	Hsp90 Hop PPI	p53ts 32C tox	IkB sig inh
Cc1cc(C)cc(NC(=O)Cn2c(=O)n(CC(=O)NCCc3ccccc3)c(=O)c3ccccc32)c1	20µM*	-1	/	/	?	?
O=C(OCc1ccco1)c1ccc2c(c1)N(Cc1cccc(F)c1)C(=O)c1ccccc1S2	-10%	/	/	/	19%	-2%
Cc1nc(-c2ccc3c(c2)OCO3)cs1	-9%	-3	/	/	-17%	/
Cc1ccc(NC(=O)c2oc3ccc(S(=O)(=O)N4CCCCCC4)cc3c2C)c(C)c1	?	/	/	/	-1%	0%
CCc1ccc(OCC(=O)Nc2ccc3c(c2)c2ccccc2n3CC)c(Br)c1	13µM*	1	/	/	-12%	-7%
Cc1ccc(C)c(-c2nc3ccc(N)cc3[nH]2)c1	-21%	-9	-17%	-4%	-12%	?
Cc1ccc(C)c(Nc2ncnc3onc(C)c23)c1	1%	/	/	/	-5%	-2%
CCCCc1ccc(-c2ccc(Br)cc2)nc1	37%	5	/	/	4%	/
CCOc1ccc(Nc2oc(/C=C/c3cc(OC)c(OC)c(OC)c3)nc2C#N)cc1	-22%	/	/	/	8%	?
Cn1cccc1C(=O)N1CCC2(CC1)CN(C(=O)Nc1cccc(C#N)c1)C2	-5%	/	-3%[11.4 µM]	-19%	4%	-1%[11.4 µM]
O=c1c2c(nc3c(-c4ccc(Cl)cc4)c[nH]n13)CCCC2	20µM*	-11	2%	?	-16%	?
Cc1ccc(O)c(NC(=O)c2cccc(NC(=O)c3ccco3)c2)c1	-14%	-2	-17%	-2%	-8%	?
Cc1ccc2nc(/C(C#N)=N/O)[nH]c2c1	?	4	25µM*	?	7.9µM*	?
CCOC(=O)CSc1nc(C)cc(C)c1C#N	/	-4	/	/	/	/
O=C(Nc1nnc(CCN2CCCCC2)s1)C1CCCCC1	1%	0	-12%	3%	-11%	1%
CCCCCCCCC/C=C/CC1CC(=O)OC1=O (stereo not given)	10%	/	/	0%	-19%[1.84 µM]	3%
COc1ccccc1CNC(=O)c1oc2ccc3c(c2c1C)C(=O)CC(C)(C)O3	?	/	/	/	-11%	-2%
Cc1cccc(C)c1NC(=O)Cn1c(=O)n(Cc2ccco2)c(=O)c2ccc(C(=O)NC3CCCC3)cc21	?	/	/	/	5%	3%
COC(=O)Cc1ccc(NC(=O)c2ccc(Br)o2)cc1	?	-4	-30%	-3%	-28%	0%
Oc1c(-c2cc(-c3ccco3)[nH]n2)ccc2ccccc12	?	5	7.9µM*	?	?	?
CC(C)CCNC(=O)c1ccc2nc(CCc3ccccc3)oc2c1	1%	/	/	/	3%	-2%
COc1ccc(-n2c(C)cc(C(=O)CSc3nn4c(=O)c(C(C)(C)C)nnc4s3)c2C)cc1	-14%	-15	2µM*	-5%	2%	1%
CC1(C)CC[C@]2(C(=O)O)CC[C@]3(C)C(=CC[C@@H]4[C@@]5(C)CC[C@H](O)C(C)(C)[C@@H]5CC[C@@]43C)[C@@H]2C1	/	/	4%[11.4 µM]	-11%	/	-1%[11.4 µM]
O=C(Cn1c(=O)oc2ccccc21)NCc1ccccc1Cl	-18%	/	/	/	-1%	1%
O=C(Nc1ccc(N2CCCC2)c(Cl)c1)c1ccco1	7.9µM*	13	5µM*	-22%[11 µM]	10µM*	-3%
SMILES	p53ts 39C kill	IMPase cell inh	FLuc inh	Hsp90 Hop PPI	p53ts 32C tox	IkB sig inh
COc1ccc(-c2cc(CCCC(=O)NCc3ccccn3)no2)cc1	?	3	10µM*	-6%[2.3 µM]	?	-1%
Cc1ccccc1Cn1c(CN2CCc3ccccc3C2)nc2c1c(=O)n(C)c(=O)n2C	14%	12	-1%	-11%	8%	1%
COc1ccc(NC(=O)c2ccccc2NS(C)(=O)=O)cc1OC	-25%	2	?	-6%	-16%	0%
NCCCCCCCCCCNS(=O)(=O)c1cccc2c(Cl)cccc12	16µM*	0	1%	-5%	25µM*	?
Cc1ccc(C2Nc3ccccc3-c3nc4ccccc4n32)o1 (stereo not given)	-6%	-12	13µM*	-5%	-13%	-1%
Fc1ccccc1CSc1ncnc2c1oc1ccccc12	13µM*	7	13µM*	2%	13µM*	9%
CC1=C(c2ccc(F)cc2)S(=O)(=O)N=C1N1CCC(C(=O)NCCc2cccc(C)c2)CC1	-22%	/	/	/	10%	?
Cc1occc1C(=O)Nc1ccc2c(c1)OCCO2	?	?	20µM*	-5%	?	0%
CCCn1cnc2cc(NCc3cccc(OC)c3O)ccc21	-3%	?	16µM*	-8%	-15%	11%
COc1cccc(-c2cc(C(=O)N3CCCc4ccccc43)no2)c1	?	9	-23%	29%	?	?
N#C/C(=C\NC(=S)c1ccncc1)c1nc2ccccc2s1	3%[9.22 µM]	/	-2%[11.4 µM]	0%[11 µM]	0%[9.22 µM]	?
Cc1ccc(NC(=O)CCCn2c(=O)c3cccn3c3cccnc32)cc1C	-11%	/	/	/	-1%	0%
CCN1CCN(c2cc(C)c3cc(NC(=O)c4cccc(Cl)c4)ccc3n2)CC1	2.5µM*	/	/	/	14µM*	?
CC(C)Oc1ccc(C(=O)Nc2ccc(N(C)C)cc2)cc1	?	15	3.2µM*	-13%[11 µM]	?	1%
Cc1ccc(-c2nnc(Nc3ccc(Br)cc3)c3ccccc23)cc1S(=O)(=O)N1CCOCC1	-4%	/	/	/	-1%	?
COc1cccc(-c2cc(=O)c3ccccc3o2)c1N	5µM*	6	13µM*	8%	7.9µM*	0%
CCS(=O)(=O)NCCCCc1ccccc1	0%	3	1%	-3%	6%	1%
O=C(CCNc1ccccc1)c1ccc2c(c1)OCO2	-18%	11	16µM*	-6%	-21%	17%
Clc1ccccc1-c1nc(-c2cccnc2)no1	13µM*	0	13µM*	7%	10µM*	2%
COc1ccc(S(=O)(=O)Nc2cccc(-c3ccc(N4CCCCC4)nn3)c2)cc1F	13µM*	/	/	/	13µM*	-1%
Cc1cc(NC(=O)c2ccc(Cl)cc2)no1	7.9µM*	0	?	-1%	7.9µM*	4%
O=C(Cn1c(=O)n(-c2ccccc2)c(=O)c2ccc(C(=O)NCc3ccc4c(c3)OCO4)cc21)Nc1ccc(Br)cc1F	13µM*	/	/	/	-15%	2%
CS(=O)(=O)c1ccc(Sc2nc3ccccc3s2)c([N+](=O)[O-])c1	22µM*	5	/	/	/	/
COc1ccc(-n2cnc3cc(C(=O)NCCC4=CCCCC4)ccc32)cc1	3%	/	/	/	-5%	-6%
Cc1ccc2nc3sc(C(=O)N4CCOCC4)c(N)c3cc2c1	6.3µM*	?	2µM*	?	6.3µM*	?
